Data from PubChem BioAssay (Tox21).
Several values for one entry are separate records, joined by “and”; a condition that tells them apart may be missing. Equal values may be shown once. Inconclusive results are not listed. Activity calls are given as the source filed them. Unless noted, calls come from the whole dose curve.

Tests used:
[1] = Nuclear factor erythroid 2-related factor 2/antioxidant responsive element (Nrf2/ARE) small molecule agonists: qHTS cell viability counter screen in human keratinocytes (AID 1919968; active = well fitted curve in the direction sought with a large enough effect in the repeat runs; an effect the other way counts as inactive or inconclusive; note: nearly all actives have a fitted effect of over 55% in size)
In short: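 Cells of the KeratinoSens line were plated at 1,500 per well and left for 5 h before compound transfer from DMSO stocks. After a 23 h incubation (37 C, 5% CO2), CellTiter-Fluor was added. Signal was taken as fluorescence intensity 1 h later.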

[2] = Nuclear factor erythroid 2-related factor 2/antioxidant responsive element (Nrf2/ARE) small molecule agonists: luciferase reporter gene qHTS assay in human keratinocytes (AID 1919969); note: nearly all actives have a fitted effect of over 35% in size; note: potency is the fitted concentration of half-maximal effect
[3] = target: Gonadotropin-releasing hormone receptor (Homo sapiens) (UniProt P30968); experiment: Human gonadotropin-releasing hormone receptor (GnRHR) small molecule agonists, calcium flux assay in GnRHR-HEK293 cells (AID 1920063); note: nearly all actives have a fitted effect of over 35% in size
Gonadotropin-releasing hormone receptor (Homo sapiens), sequence (P30968 whole entry, looked up): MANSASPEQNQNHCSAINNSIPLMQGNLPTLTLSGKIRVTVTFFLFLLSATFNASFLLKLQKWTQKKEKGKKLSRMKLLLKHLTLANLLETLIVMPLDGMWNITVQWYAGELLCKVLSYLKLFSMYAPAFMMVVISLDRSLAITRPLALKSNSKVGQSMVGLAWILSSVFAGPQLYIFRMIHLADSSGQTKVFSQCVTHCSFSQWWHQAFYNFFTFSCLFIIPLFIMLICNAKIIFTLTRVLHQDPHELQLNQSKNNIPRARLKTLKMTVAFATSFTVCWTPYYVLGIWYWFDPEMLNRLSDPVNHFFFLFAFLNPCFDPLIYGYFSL
In short: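 Compounds dissolved in DMSO are pin-transferred onto dye-loaded GnRHR-HEK293 cells, which were seeded 18 h before at 37 C/5% CO2. Calcium signal is read as fluorescence intensity at 1 s intervals for 3 min.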

[4] = target: KiSS-1 receptor (Homo sapiens) (UniProt Q969F8); experiment: Human kisspeptin (KISS1R) small molecule agonists, calcium flux assay in KISS1R-HEK293 cells (AID 1920064; active = well fitted curve in the direction sought with a large enough effect in the repeat runs; an effect the other way counts as inactive or inconclusive)
KiSS-1 receptor (Homo sapiens), sequence (Q969F8 whole entry, looked up): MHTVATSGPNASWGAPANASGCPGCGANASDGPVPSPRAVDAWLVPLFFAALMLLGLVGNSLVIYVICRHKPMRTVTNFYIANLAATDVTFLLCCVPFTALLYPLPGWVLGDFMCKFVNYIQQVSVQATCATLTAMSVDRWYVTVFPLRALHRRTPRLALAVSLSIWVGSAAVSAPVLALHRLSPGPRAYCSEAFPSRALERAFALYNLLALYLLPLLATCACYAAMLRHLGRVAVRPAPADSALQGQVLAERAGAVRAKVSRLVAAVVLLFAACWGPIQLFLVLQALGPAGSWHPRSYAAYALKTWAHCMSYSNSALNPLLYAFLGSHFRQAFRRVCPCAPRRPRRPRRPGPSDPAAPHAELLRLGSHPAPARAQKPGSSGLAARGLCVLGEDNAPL
In short: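 Cell line: HEK293, stable human KISS1R. Dye loading 1 h at 37 C after 18 h culture. Read: kinetic fluorescence, 480/540 nm, 3 min at 1 s intervals.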

[5] = G protein-coupled receptor (GPCR) small molecule agonists, calcium flux assay: HEK293 wild type cell line counter screen (AID 1920065)
In short: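 Tox21 10K compounds, 15 concentrations each in triplicate, pin-transferred in DMSO onto dye-loaded cells; kinetic read at 480/540 nm for 3 min, 1 s intervals.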

[6] = p53 small molecule agonists, cell-based qHTS assay with human liver microsomes: qHTS cell viability counter screen (AID 1963579); note: nearly all actives have a fitted effect of over 45% in size
In short: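 Metabolically activated exposure: compounds, human liver microsomes and NADPH (0.5 mg/mL final apiece) were added to p53RE-bla cells seeded 5 h earlier, left 16 h at 37 C, and then assessed for viability by CellTiter-Glo luminescence.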

[7] = p53 small molecule agonists, cell-based qHTS assay with rat liver microsomes: qHTS cell viability counter screen (AID 1963580); note: nearly all actives have a fitted effect of over 45% in size
In short: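 Rat liver microsome (0.5 mg/mL final) and NADPH (0.5 mg/mL final) co-incubation with compounds for 16 h at 37 C on HCT-116 p53RE-bla cells; cytotoxicity taken from intracellular ATP luminescence.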

[8] = p53 small molecule agonists, cell-based qHTS assay: qHTS cell viability counter screen (AID 1963581); note: nearly all actives have a fitted effect of over 45% in size
In short: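 ATP content measured by luminescence in HCT-116 p53RE-bla cells treated 16 h at 37 C, same wells as the reporter screen.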

[9] = cAMP Responsive Elements (CRE) small molecule agonists, cell-based qHTS assay (AID 1963590); note: potency is the fitted concentration of half-maximal effect
In short: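 HEK 293T cells stably bearing CRE-bla were plated at 2,000 cells per well and rested 18 h. Compounds, positive controls or DMSO were added for 3 h at 37 C. LiveBLAzer B/G substrate was then loaded for 2 h at room temperature.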

[10] = cAMP Responsive Elements (CRE) small molecule antagonists, cell-based qHTS assay (AID 1963591; active = well fitted inhibition curve with a large enough effect in the signal ratio in the repeat runs, not every such curve was filed as active; the % refers to the signal ratio)
In short: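 First, CRE-bla HEK293T cells settled 18 h at 37 C. Next, compound and 0.25 uM final NKH477 were applied for 3 h. Last, LiveBLAzer B/G substrate was loaded for 2 h at room temperature.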

[11] = target: Beta-2 adrenergic receptor (Homo sapiens) (UniProt P07550); experiment: Adrenergic beta2 receptor (ADRB2) small molecule antagonists, cell-based qHTS assay (AID 1963592); note: series mostly up to about 92 µM; nearly all actives have a fitted effect of over 50% in size
Beta-2 adrenergic receptor (Homo sapiens), sequence (P07550 whole entry, looked up): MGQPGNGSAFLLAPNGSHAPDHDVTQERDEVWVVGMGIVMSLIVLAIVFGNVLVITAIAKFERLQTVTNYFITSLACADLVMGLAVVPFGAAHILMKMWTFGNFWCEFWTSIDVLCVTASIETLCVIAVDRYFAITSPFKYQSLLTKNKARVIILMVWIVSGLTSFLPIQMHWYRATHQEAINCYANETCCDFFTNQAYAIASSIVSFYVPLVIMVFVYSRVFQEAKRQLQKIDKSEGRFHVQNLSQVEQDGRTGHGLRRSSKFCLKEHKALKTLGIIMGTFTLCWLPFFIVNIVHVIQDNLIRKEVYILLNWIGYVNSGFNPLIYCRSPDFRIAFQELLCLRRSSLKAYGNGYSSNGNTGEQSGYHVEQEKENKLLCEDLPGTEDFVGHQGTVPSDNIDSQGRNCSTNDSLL
In short: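 Assay format: CHO-ADRB2 cells, 18-20hr seeding at 37C/5% CO2, then compound plus 1nM isoproterenol agonist mix for 0.5hr RT. Homogeneous time-resolved fluorescence cAMP detection after 1hr, expressed as 665/615 nm ratio.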

[12] = target: Beta-2 adrenergic receptor (Homo sapiens) (UniProt P07550); experiment: Adrenergic beta2 receptor (ADRB2) small molecule agonists, cell-based qHTS assay (AID 1963593);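 note: CHO cells stably overexpressing human ADRB2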
In short: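 CHO cells stably over-expressing ADRB2 were plated overnight at 37C, then dosed with compounds plus a stimulation mix containing 100uM IBMX and 25uM Ro-20-1724 for 0.5hr at room temperature. cAMP was measured by HTRF competition, 1hr.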

[13] = target: D(2) dopamine receptor (Homo sapiens) (UniProt P14416); experiment: Dopamine D2 receptor (DRD2) small molecule agonists, cell-based qHTS assay (AID 1963594); note: nearly all actives have a fitted effect of over 35% in size
D(2) dopamine receptor (Homo sapiens), sequence (P14416 whole entry, looked up): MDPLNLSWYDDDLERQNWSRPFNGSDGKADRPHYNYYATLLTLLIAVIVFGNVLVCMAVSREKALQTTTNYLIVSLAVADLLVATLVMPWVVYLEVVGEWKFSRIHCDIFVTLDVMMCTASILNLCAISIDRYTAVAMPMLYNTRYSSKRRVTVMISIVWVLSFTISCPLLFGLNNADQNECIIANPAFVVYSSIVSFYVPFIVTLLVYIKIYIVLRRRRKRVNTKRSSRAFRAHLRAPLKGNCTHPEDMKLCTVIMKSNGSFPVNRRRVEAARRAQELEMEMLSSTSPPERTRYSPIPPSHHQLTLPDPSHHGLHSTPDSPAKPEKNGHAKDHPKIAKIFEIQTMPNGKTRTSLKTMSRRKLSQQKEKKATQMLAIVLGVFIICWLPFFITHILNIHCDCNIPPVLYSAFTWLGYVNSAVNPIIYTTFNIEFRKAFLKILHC
In short: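 cAMP accumulation in DRD2-HEK293 cells measured by HTRF after 1 h detection; compounds added 10 min before NKH477 (200nM […]) forskolin-analogue stimulation, 30 min at room temperature, with Ro20-1724 present at 0.1 mM final.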

[14] = target: D(2) dopamine receptor (Homo sapiens) (UniProt P14416); experiment: Dopamine D2 receptor (DRD2) small molecule antagonists, cell-based qHTS assay (AID 1963595; active = well fitted inhibition curve with a large enough effect in the signal ratio in the repeat runs, with a control signal flat; the % refers to the signal ratio)
In short: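 HEK293 cells stably expressing DRD2 were preincubated with 0.1 mM Ro20-1724, then with compound for 10 min at room temperature. Cells were stimulated with 200 nM NKH477 plus 12 nM quinpirole for 30 min, and cAMP was read by HTRF.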

[15] = target: 5-hydroxytryptamine receptor 2A (Homo sapiens) (UniProt P28223); experiment: 5-hydroxytryptamine receptor 2A (HTR2A) small molecule antagonists, cell-based qHTS assay (AID 1963586); note: nearly all actives have a fitted effect of over 45% in size
5-hydroxytryptamine receptor 2A (Homo sapiens), sequence (P28223 whole entry, looked up): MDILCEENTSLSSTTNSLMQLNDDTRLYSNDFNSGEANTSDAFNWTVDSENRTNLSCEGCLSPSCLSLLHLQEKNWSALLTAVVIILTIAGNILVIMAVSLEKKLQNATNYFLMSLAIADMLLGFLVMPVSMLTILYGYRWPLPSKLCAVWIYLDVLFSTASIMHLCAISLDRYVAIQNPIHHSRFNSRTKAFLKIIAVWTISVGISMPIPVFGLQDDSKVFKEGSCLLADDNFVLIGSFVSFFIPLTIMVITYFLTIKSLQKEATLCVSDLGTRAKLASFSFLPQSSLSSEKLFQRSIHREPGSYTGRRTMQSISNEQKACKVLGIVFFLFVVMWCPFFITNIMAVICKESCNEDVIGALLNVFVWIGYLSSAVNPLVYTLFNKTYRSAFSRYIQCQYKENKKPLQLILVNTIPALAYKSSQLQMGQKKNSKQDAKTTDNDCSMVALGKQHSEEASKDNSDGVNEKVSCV
In short: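 CHO cells stably expressing human HTR2A were plated for 18 h at 37 C, then loaded with calcium dye for 1 h. Compounds were preincubated 5 min at room temperature before DOI (4 nM solution) was added. Kinetic fluorescence was read for 3 min.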

[16] = target: Muscarinic acetylcholine receptor M1 (Homo sapiens) (UniProt P11229); experiment: Cholinergic receptor muscarinic 1 (CHRM1) small molecule antagonists, cell-based qHTS assay (AID 1963588); note: nearly all actives have a fitted effect of over 40% in size
Muscarinic acetylcholine receptor M1 (Homo sapiens), sequence (P11229 whole entry, looked up): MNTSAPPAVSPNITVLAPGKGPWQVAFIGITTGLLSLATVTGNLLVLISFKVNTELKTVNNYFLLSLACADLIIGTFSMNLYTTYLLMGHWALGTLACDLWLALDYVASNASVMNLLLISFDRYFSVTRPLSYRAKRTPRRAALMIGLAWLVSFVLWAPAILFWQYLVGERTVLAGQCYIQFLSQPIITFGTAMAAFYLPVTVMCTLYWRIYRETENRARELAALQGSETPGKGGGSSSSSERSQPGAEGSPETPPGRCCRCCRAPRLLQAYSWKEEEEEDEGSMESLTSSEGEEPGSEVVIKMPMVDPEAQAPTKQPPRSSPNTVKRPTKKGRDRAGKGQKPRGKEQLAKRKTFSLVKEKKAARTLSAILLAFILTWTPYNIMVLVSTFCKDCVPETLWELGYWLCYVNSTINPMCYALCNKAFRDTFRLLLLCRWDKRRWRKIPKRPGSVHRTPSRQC
In short: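 Compounds were tested at 15 concentrations in three independent runs. Dye-loaded CHRM1-CHO cells were exposed 5 min at room temperature before stimulation by acetylcholine added at 50nM. Intracellular calcium was read kinetically on FDSS for 3 min.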

[17] = target: Muscarinic acetylcholine receptor M1 (Homo sapiens) (UniProt P11229); experiment: Cholinergic receptor muscarinic 1 (CHRM1) small molecule agonists, cell-based qHTS assay (AID 1963589); note: nearly all actives have a fitted effect of over 35% in size
In short: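 Homogeneous fluorescence calcium flux, agonist mode. Human M1-expressing CHO cells; compound dosed at 15 concentrations, three independent runs; signal sampled every 1 sec.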

[18] = target: 5-hydroxytryptamine receptor 2A (Homo sapiens) (UniProt P28223); experiment: 5-hydroxytryptamine receptor 2A (HTR2A) small molecule agonists, cell-based qHTS assay (AID 1963587); note: nearly all actives have a fitted effect of over 30% in size
In short: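 Kinetic calcium-flux fluorescence (2 min, 1 sec intervals) after compound addition in agonist mode. HTR2A-CHO cells were cultured 18 h, then dye-loaded 1 h at 37 C.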

Measured: Potency

NNc1ccccc1
inactive: [1] | [2] | [3] | [4] | [5] | [6] | [7] | [8] | [9] | [10] | [11] | [12] | [13] | [14]

Nc1c(Cl)cc([N+](=O)[O-])cc1Cl
inactive: [1] | [2] | [3] | [4] | [5] | [6] | [7] | [8] | [15] | [16] | [17] | [10] | [11] | [12] | [13] | [14]

CC[n+]1ccccc1
inactive: [1] | [2] | [3] | [4] | [5] | [6] | [7] | [8] | [18] | [16] | [17] | [9] | [10] | [11] | [12] | [13] | [14]

O=C/C(Cl)=C(/Cl)C(=O)O
active: [2] 68.5 µM and 68.6 µM
inactive: [1] | [3] | [4] | [5] | [6] | [8] | [15] | [18] | [16] | [17] | [9] | [10] | [11] | [12] | [13] | [14]

CC(C)(C)c1ccccc1O
inactive: [1] | [2] | [3] | [4] | [5] | [6] | [7] | [15] | [18] | [16] | [17] | [9] | [10] | [11] | [12] | [13] | [14]

CCCCN(CCCC)SN(C)C(=O)Oc1cccc2c1OC(C)(C)C2
inactive: [1] | [3] | [4] | [5] | [6] | [7] | [8] | [15] | [16] | [17] | [10] | [11] | [12] | [13] | [14]
active: [2] 24.7 µM and 54.5 µM

c1ccc2sc(SNC3CCCCC3)nc2c1
active: [2] 53.9 µM and 61.1 µM
inactive: [1] | [3] | [4] | [5] | [6] | [7] | [15] | [18] | [16] | [17] | [9] | [10] | [11] | [12] | [13] | [14]

CCCN(CCOc1c(Cl)cc(Cl)cc1Cl)C(=O)n1ccnc1
active: [9] 27.9 µM and 48.6 µM
inactive: [1] | [2] | [3] | [4] | [5] | [6] | [8] | [15] | [18] | [16] | [17] | [10] | [11] | [13] | [14]
